# Data as given in PubChem BioAssay.
# Calls of active or inactive are those of the source.
# Tests used:
# [1] = tested on: Human papillomavirus type 1a protein E7 (residues 44-93); experiment: small molecules binding HPV E7 44-93 – biochemical, small-molecule microarray, residues 44-93, 635 nm fluorescence, primary screen (AID 1108); conditions: fluorescence 635 nm, higher = more signal;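 also: E7 fragment applied at 1 µg/mL in TBST for 1 h at 4 C; score combines spot fluorescence with its signal to noise ratio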
# [2] = hepatitis C replication reporter changes, two-sided – Huh7 cells, luciferase reporter, HCV replication inhibitor project, primary screen (AID 1109); conditions: Huh7 HCV replicon luciferase reporter, 48 h; higher = more signal;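 also: huh7 hepatoma cells harbouring a luciferase neomycin HCV replicon reporter; luciferase luminescence as measure of HCV replicon replication; test concentration not given here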
# [3] = target: Left-right determination factor 2 (Homo sapiens) (UniProt O00292); experiment: small molecules binding LEFTY2 protein – biochemical, small-molecule microarray, 635 nm fluorescence scan, primary screen (AID 1110); conditions: higher = more signal
# Chain of Left-right determination factor 2 (Homo sapiens) (O00292 whole entry, looked up): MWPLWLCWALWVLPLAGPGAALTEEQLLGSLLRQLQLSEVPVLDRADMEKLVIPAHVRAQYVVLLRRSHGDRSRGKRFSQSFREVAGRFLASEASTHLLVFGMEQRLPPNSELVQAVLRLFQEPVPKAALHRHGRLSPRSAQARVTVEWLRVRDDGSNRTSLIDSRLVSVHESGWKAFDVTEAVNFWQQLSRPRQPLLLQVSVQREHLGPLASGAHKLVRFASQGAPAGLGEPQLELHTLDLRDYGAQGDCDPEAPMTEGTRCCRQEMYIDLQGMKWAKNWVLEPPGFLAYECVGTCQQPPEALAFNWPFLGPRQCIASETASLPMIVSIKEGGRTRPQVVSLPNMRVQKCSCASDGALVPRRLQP
# [4] = target: Calmodulin-1 (Homo sapiens) (UniProt P0DP23); experiment: small molecules binding calmodulin-1 with EGTA – biochemical, small-molecule microarray, Cy5-labelled CALM1, profiling panel (AID 1111); conditions: Cy5-CALM1 binding fluorescence, higher = more signal;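 also: labelled calmodulin applied in Tris saline Tween buffer holding calcium plus EGTA and DTT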
# [5] = target: Calmodulin-1 (Homo sapiens) (UniProt P0DP23); experiment: small molecules binding Ca-loaded calmodulin-1 – biochemical, small-molecule microarray, Cy5-labelled CALM1, plus calcium, artefact control for SMM control-protein annotation, profiling panel (AID 1112); conditions: Cy5-CALM1 binding fluorescence, higher = more signal;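 also: score merges spot fluorescence with signal to noise from triplicate slides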
# [6] = probe aWnt5a binding to arrayed compounds – biochemical, biotinylated probe, 635/667 nm fluorescence, primary screen (AID 1113); conditions: small-molecule microarray, higher = more signal;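 also: score merges 667 nm fluorescence intensity with signal-to-noise per printed feature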
# [7] = probe aShh binding to arrayed compounds – biochemical, biotinylated probe, 635/667 nm fluorescence, primary screen (AID 1114); conditions: small-molecule microarray, higher = more signal;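 also: probe is biotin-labelled aShh protein from a stem cell growth factor screen; measures binding of labelled protein to compounds printed on the slide; score merges feature fluorescence at 667 nm with signal-to-noise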
# [8] = probe aNog binding to arrayed compounds – biochemical, biotinylated probe, 635/667 nm fluorescence, primary screen (AID 1115); conditions: small-molecule microarray, higher = more signal;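 also: probe is biotinylated aNog protein used at 0.15 µg/mL for 1 h at 4 C; z-score combines 667 nm fluorescence of each spot with its signal to noise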
# [9] = target: Torsin-1A-interacting protein 1 (Homo sapiens) (UniProt Q5JTV8); experiment: compound microarray binding of lysate hLAP1 – cell lysate, small-molecule microarray, COS7 lysate, 635/667 nm fluorescence, primary screen (AID 1116); conditions: 635 nm fluorescence, higher = more signal
# Chain of Torsin-1A-interacting protein 1 (Homo sapiens) (Q5JTV8 whole entry, looked up): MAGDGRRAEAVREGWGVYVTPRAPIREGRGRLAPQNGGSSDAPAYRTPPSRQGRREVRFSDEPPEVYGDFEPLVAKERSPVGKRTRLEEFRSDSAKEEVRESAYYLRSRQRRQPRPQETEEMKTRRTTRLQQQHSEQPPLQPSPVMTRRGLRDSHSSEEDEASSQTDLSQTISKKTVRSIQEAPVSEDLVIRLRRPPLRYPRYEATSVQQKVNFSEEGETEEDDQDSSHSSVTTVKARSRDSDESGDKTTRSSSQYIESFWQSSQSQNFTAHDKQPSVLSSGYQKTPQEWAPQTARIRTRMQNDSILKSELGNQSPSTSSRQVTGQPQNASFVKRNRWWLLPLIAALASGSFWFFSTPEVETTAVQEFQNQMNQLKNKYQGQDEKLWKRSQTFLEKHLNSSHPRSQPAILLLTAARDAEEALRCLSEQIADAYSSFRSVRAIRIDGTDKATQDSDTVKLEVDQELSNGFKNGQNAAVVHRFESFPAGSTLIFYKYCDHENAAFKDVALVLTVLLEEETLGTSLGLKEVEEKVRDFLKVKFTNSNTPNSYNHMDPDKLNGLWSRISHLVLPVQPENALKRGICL
# [10] = target: Alpha-bungarotoxin (Bungarus multicinctus) (UniProt P60615); experiment: compounds binding labelled alpha-BTX control protein – biochemical, small-molecule microarray, Alexa647 label, 635/667 nm fluorescence, artefact control for SMM control protein annotation, profiling panel (AID 1117); conditions: alpha-BTX-A647 binding fluorescence, higher = more signal
# Chain of Alpha-bungarotoxin (Bungarus multicinctus) (P60615 whole entry, looked up): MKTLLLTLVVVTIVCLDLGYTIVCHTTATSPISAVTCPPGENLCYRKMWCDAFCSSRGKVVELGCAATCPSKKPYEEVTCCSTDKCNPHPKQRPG
# Albumin (Bos taurus) = Albumin (Bos taurus) (UniProt P02769); experiment: compounds binding labelled BSA control protein – biochemical, small-molecule microarray, Alexa647 label, 635/667 nm fluorescence, artefact control for SMM control protein annotation, profiling panel (AID 1118); conditions: BSA-A647 binding, fluorescence 635 nm, higher = more signal;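 also: score merges 667 nm emission intensity and signal-to-noise per printed compound spot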
# Chain of Albumin (Bos taurus) (P02769 whole entry, looked up): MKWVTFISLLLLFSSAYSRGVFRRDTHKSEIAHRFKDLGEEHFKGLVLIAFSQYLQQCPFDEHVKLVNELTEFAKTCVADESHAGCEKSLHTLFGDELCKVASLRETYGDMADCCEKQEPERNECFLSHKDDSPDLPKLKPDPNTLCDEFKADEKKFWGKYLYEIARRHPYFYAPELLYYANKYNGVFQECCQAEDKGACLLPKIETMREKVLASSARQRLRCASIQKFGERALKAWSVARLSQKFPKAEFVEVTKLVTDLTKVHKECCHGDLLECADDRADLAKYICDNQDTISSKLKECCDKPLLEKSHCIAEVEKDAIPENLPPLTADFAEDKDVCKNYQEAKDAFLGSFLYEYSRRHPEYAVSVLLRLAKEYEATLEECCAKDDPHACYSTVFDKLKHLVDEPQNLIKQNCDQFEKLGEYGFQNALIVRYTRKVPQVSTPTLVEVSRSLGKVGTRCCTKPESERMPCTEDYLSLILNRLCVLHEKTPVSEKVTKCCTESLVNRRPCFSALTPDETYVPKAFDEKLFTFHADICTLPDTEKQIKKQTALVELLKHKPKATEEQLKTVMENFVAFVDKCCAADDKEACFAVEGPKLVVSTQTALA
# [11] = probe aXIP binding to arrayed compounds – biochemical, NeuroSMM set, 635/667 nm fluorescence, primary screen (AID 1119); conditions: small-molecule microarray, higher = more signal, called active from +8 up or from −8 down;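 also: probe is the protein aXip251-270 applied at 1 µg/mL to compound-printed slides; binding of probe to printed compounds measured as 667 nm fluorescence plus signal to noise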
# [12] = probe aNOTCH3 binding on compound microarray – biochemical, small-molecule microarray, 635/667 nm fluorescence, primary screen (AID 1120); conditions: higher = more signal;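 also: probe is a biotin-tagged antibody raised against NOTCH3 rather than NOTCH3 protein; score merges spot fluorescence near 667 nm with spot signal to noise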
# [13] = probe aNOTCH2 binding on compound microarray – biochemical, small-molecule microarray, 635/667 nm fluorescence, primary screen (AID 1121); conditions: higher = more signal;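 also: score merges feature fluorescence read at 667 nm with its signal to noise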
# [14] = target: Carbonic anhydrase 2 (Homo sapiens) (UniProt P00918); experiment: compounds binding carbonic anhydrase 2 – biochemical, small-molecule microarray, Alexa647-labelled CAII, profiling panel (AID 1122); conditions: CAII-A647 binding fluorescence, higher = more signal
# [15] = COS7 lysate on small-molecule microarray, probe aHis, 635 nm (AID 1123); conditions: COS7 cell lysate, fluorescence, higher = more signal;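 also: z-score combines 667nm fluorescence intensity with signal-to-noise per printed compound spot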
# [16] = probe aLAP1 signal on lysate-treated microarray – cell lysate, small-molecule microarray, COS7 lysate, primary screen (AID 1124); conditions: probe aLAP1, fluorescence, higher = more signal;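 also: lysate comes from COS7 cells expressing LAP1 and is applied at 0.3 µg/mL; score merges spot fluorescence near 667 nm with signal-to-noise over triplicate slides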
# Sam68 (KHDRBS1) = experiment: compounds binding KHDRBS1 protein – biochemical, small-molecule microarray, 635 nm fluorescence, primary screen (AID 1125); conditions: higher = more signal;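 also: score merges 667 nm channel intensity with signal to noise over triplicate slides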
# [17] = tested on: Chordin-like protein 2 (CHRDL2); experiment: compounds binding chordin-like 2 – biochemical, small-molecule microarray, 635 nm fluorescence, primary screen (AID 1126); conditions: fluorescence 635 nm, higher = more signal;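 also: printed compound slides probed with Chrdl2 protein at 4 µg/mL for 1 h at 4 C; score merges 667 nm emission intensity with signal to noise over three replicate slides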
# [18] = target: Concanavalin-A (Canavalia ensiformis) (UniProt P02866); experiment: compounds binding concanavalin A lectin – biochemical, small-molecule microarray, Alexa647 label, 635 nm, artefact control for SMM control protein annotation, primary screen (AID 1127); conditions: ConA-A647 binding fluorescence, higher = more signal;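 also: z combines 667 nm emission intensity with signal-to-noise across three replicate slides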
# Chain of Concanavalin-A (Canavalia ensiformis) (P02866 whole entry, looked up): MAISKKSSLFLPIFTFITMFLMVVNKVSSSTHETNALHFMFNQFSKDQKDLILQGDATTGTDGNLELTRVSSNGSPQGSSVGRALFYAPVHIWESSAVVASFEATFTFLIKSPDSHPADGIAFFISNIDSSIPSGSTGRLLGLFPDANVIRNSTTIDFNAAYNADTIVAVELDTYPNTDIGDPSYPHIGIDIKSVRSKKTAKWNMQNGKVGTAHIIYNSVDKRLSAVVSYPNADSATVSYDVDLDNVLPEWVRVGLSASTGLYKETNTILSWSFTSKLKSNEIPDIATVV
Compound,composite z-score [1],z-score [2],composite z-score [3],composite z-score [4],composite z-score [5],composite z-score [6],composite z-score [7],composite z-score [8],composite z-score [9],composite z-score [10],composite z-score (Albumin (Bos taurus)),composite Z-score [11],composite z-score [12],composite z-score [13],composite z-score [14],composite z-score [15],composite z-score [16],composite z-score (Sam68 (KHDRBS1)),composite z-score [17],composite z-score [18]
O=C/C=C/c1ccc(Cl)cc1,-1.74,-0.482,0.163,-0.925,-0.0367,-0.0846,-0.147,-0.426,-0.381,0.0933,-1.04,0.411 (inactive),-0.186,-0.127,-0.457,-0.267,-0.565,-1.01,0.0502,-0.184
Cc1ccccc1C(O)C1C=CC2C(=O)N(C)C(=O)C2N1Nc1ccccc1 (stereo not given),0.633,-0.712,0.103,2.3,1.06,0.111,-0.0289,1.07,1.91,1.08,1,0.0032 (inactive),0.0674,-0.0168,0.821,2.05,0.415,1.23,-0.345,1.15
CCOC(=O)C[C@H]1[C@H](OC(=O)c2ccc(-c3ccccc3)cc2)[C@@H](NC(=O)Cc2ccc(OC)cc2)c2cc(OCCCO)ccc2N1C(=O)c1ccc2ccccc2n1,1.13,-1.92,0.0394,0.882,-0.0431,0.0068,-0.282,-0.201,-0.0103,0.0263,0.647,-1.15 (inactive),0.0408,-0.0288,0.19,1.24,0.561,0.891,-0.62,0.762
O=C(NCc1ccccc1)[C@]1(CCS(=O)(=O)c2ccccc2)N=C(c2ccc(OCCCO)cc2)O[C@@H]1c1ccccc1,1.15,-2.05,0.554,1.53,0.206,0.0579,0.182,0.0539,0.51,0.452,0.714,0.235 (inactive),0.296,-0.048,0.555,0.751,0.379,1.31,0.205,1.08
COC(=O)c1c(CC[C@@H](CO)NC(=O)N[C@@H](Cc2ccccc2)Cn2cc(C3(O)CCCCC3)nn2)oc(C(C)=O)c1C(=O)OC,1.28,-1.47,0.693,0.267,-0.36,-0.096,-0.142,-0.449,0.639,0.519,0.357,-0.0293 (inactive),0.0893,-0.0942,0.253,0.287,-0.0804,1.29,0.625,0.82
COc1ccc(C#Cc2ccc3c(c2)[C@]2(C(=O)N3)[C@H](C(=O)NC[C@H](O)c3ccccc3)[C@H]3C(=O)O[C@H](c4ccccc4)[C@H](c4ccccc4)N3[C@@H]2c2ccccc2OCCO)cc1,0.272,-2.86,0.5,1.08,0.243,0.0229,0.232,0.325,0.967,1.22,0.566,0.29 (inactive),0.175,-0.0157,0.575,1.8,1.03,1.29,0.469,1.14
CN(C)CCCCCCNC(=O)[C@H]1C[C@H]2C(=O)N[C@@H](CCCCN)C(=O)N2[C@H]1c1ccc(O)cc1,1.48,-0.181,1.56,2.01,1.14,0.914,2.1,3.38,4.52,2.42,0.987,5.54 (inactive),1.78,0.657,0.586,4.3,1.16,1.34,1.45,1.25
COc1ccc([Si](C)(C)[C@H]2[C@H](CC(=O)N(CCO)Cc3ccccc3)O[C@@]3(C(=O)N(Cc4cccc(N5CCC5=O)c4)c4ccccc43)[C@@H]2C)cc1,0.784,-3.85,0.829,0.64,-0.173,-0.1,-0.0793,-0.0311,0.059,1.03,0.378,4.59 (inactive),-0.0802,-0.154,0.454,1.12,0.782,1.01,1.1,1.11
O=C(CS)NCCCCCCNC(=O)[C@@H]1C[C@@H]2C(=O)N3CCC[C@H]3C(=O)N2[C@@H]1c1ccc(O)cc1,1.41,-0.695,-0.793,0.347,0.0689,0.0868,-0.0146,-0.264,1.35,0.139,-0.766,3.04 (inactive),-0.273,-0.116,0.645,2.88,0.827,0.5,0.361,0.443
CC=CC(O)C1C=CC2C(=O)N(c3ccccc3)C(=O)C2N1Nc1ccc(C(C)C)cc1 (stereo not given),1.42,0.837,0.363,1.42,0.138,0.0194,0.0469,1.65,0.37,1.78,0.98,0.609 (inactive),0.271,0.0751,0.641,3.26,0.3,1.3,0.0045,1.11
CCOC(=O)C1=CC[C@@H](c2ccccc2Cl)N(S(=O)(=O)c2ccc(C)cc2)C1,0.948,-2.7,-0.462,1.52,0.784,-0.117,-0.167,1.25,1.56,0.407,0.963,0.817 (inactive),0.0738,0.145,0.563,2.04,0.837,1.06,-1.04,1.04
